Screening data as filed in PubChem BioAssay.
SMN2 splice up: qHTS Assay for Enhancers of SMN2 Splice Variant Expression | HEK293 SMN2-luciferase splicing reporter, luminescence, 30-36 h | Potency, µM (titrated, usually from 46.1 µM), without a hit: top-dose activity change, positive = activation, actives largely listed as activators | hit rate 2.8% among 210,000 | AID 1458, 2008; also: % of control where 0% means no effect; nearly all actives have a fitted effect of over 55% in size
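HEK293 cells carry an SMN2 […]–luciferase reporter in which exon 7 inclusion puts luciferase in frame. Cells were plated 10-12 h before compound addition, then incubated 30-36 h at 37C. ONE-Glo luminescence was read; sodium butyrate at 4.5 mM final served as control.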
ELG1 genotox: qHTS screen for small molecules that induce genotoxicity in human embryonic kidney (HEK293T) cells expressing luciferase-tagged ELG1. HEK293T ELG1-luciferase reporter, luminescence, 16 h. hit rate 1.3% among 330,000. Potency, µM (highest dose often 46 µM), without a hit: at the highest dose activity change, positive = activation, hits mostly activators. AID 504466, 2011; also: % of control where 0% means no effect; nearly all actives have a fitted effect of over 60% in size
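DMSO vehicle served as control against compound-treated ELG1-luciferase HEK293T cells; exposure lasted 16 hr at 37 °C and 5% CO2, followed by ONE-Glo luminescence detection after 30 min.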
NPC1 prom act: qHTS Assay for NPC1 Promoter Activators. Huh7 NPC1 promoter luciferase reporter, 24 h. Potency, µM (series often up to 9.22 µM), for the others: at the top dose activation, most hits filed as activators. hit rate 2.4% among 320,000. AID 485313, 2010; also: % of control where 0% means no effect; nearly all actives have a fitted effect of over 60% in size
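NPC1 promoter–luciferase Huh7 cells; 24 h compound; luminescence.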
Rab9 prom act: qHTS Assay for Rab9 Promoter Activators | Huh7 Rab9 promoter-luciferase reporter, luminescence, 24 h | Potency, µM (series often up to 9.22 µM), for inactives: at the top dose activation, negative = inhibition, usual class: activators | hit rate 2.8% among 320,000 | AID 485297, 2010; also: % of control where 0% means no effect; nearly all actives have a fitted effect of over 60% in size
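Huh7 cells stably carrying a Rab9 promoter-luciferase reporter, 1500 cells per well in OP-MEM I with 10% FBS, treated with compound 24 hours at 37C. Luciferase activity read by luminescence after 10 minutes with Amplite reagent.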
FLuc counter: qHTS profiling assay for firefly luciferase inhibitor/activator using purifed enzyme and Km concentrations of substrates (counterscreen for miR-21 project); Luciferin 4-monooxygenase (Photinus pyralis), P08659; purified FLuc, Km substrates, luminescence inhibition; Potency, µM (titrated, usually from 57.5 µM), inactives show top-dose activity change, negative = inhibition, actives largely listed as inhibitors; hit rate 6.9% among 360,000;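 also: plate controls were vehicle for no effect and reference inhibitor for full effect; nearly all actives have a fitted effect of over 55% in size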
Target sequence (P08659 whole entry, looked up): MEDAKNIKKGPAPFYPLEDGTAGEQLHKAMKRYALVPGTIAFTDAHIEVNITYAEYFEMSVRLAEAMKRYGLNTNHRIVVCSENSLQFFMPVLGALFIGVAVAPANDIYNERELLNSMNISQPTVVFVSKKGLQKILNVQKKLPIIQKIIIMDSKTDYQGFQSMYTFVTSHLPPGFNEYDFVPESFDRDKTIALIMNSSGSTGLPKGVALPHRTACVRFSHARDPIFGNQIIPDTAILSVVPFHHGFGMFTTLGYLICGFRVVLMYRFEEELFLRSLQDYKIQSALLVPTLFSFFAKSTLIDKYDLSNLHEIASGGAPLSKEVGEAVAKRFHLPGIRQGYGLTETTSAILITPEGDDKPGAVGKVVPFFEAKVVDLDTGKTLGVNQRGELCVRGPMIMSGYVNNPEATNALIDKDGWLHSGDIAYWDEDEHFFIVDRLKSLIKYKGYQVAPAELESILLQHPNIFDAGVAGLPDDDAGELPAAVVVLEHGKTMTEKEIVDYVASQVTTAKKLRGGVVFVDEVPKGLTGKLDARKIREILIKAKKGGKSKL
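Purified P. pyralis luciferase (10nM final) with 10uM D-luciferin and 10uM ATP (Km levels) in 50mM Tris acetate pH 7.5, 10mM Mg acetate, 0.01% Tween-20, 0.05% BSA; qHTS 6-point titration, ~60 µM downward; luminescence read.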
ELG1 DNA repair: qHTS screen for small molecules that inhibit ELG1-dependent DNA repair in human embryonic kidney (HEK293T) cells expressing luciferase-tagged ELG1; HEK293T ELG1-luciferase reporter, luminescence, 16 h; DNA damage induced by 5-fluorouridine; Potency, µM (titrated, usually from 46.1 µM), without a hit: at the top dose activity change, negative = inhibition, most hits filed as inhibitors; hit rate 2.3% among 330,000; AID 504467, 2011; also: % is scaled to controls: 0 for no effect and ±100 for the full control effect; nearly all actives have a fitted effect of over 55% in size
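HEK293T cells expressing luciferase-tagged ELG1 (2,000/well) received 5-Fluorouridine plus compound or DMSO for 16 hr at 37 °C. Luciferase was read by ONE-Glo luminescence after 30 min at room temperature.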
* hit, by the source's call; ? = inconclusive; . = no result given. Compounds with a hit are over-represented: about 9.2% of the library has one in this group of screens. Calls follow the shape of the dose curve; as a rule, active = well fitted curve in the direction sought with a large enough effect; inconclusive = small, poorly fitted or top-dose-only effect, or another doubt; inactive = no such curve, though single readings can be large; an effect the other way counts as inactive or inconclusive. Potency is read from the fitted curve at half-maximal effect.

SMILES	SMN2 splice up	ELG1 genotox	NPC1 prom act	Rab9 prom act	FLuc counter	ELG1 DNA repair
CC(C)(C)NC(=O)CSc1nc(N)c(-c2ccccc2)c(=O)[nH]1	.	0.7%	-2.3%	-10.9%	2.1%	9.1%
Cc1nc2ccc(NC(=O)Cc3ccccc3F)cc2s1	11.2µM*	8.2µM*	2.82µM*	?	6.75µM*	?
COc1cc(OC)cc(C(=O)NCC(=O)OCC(=O)C(C)(C)C)c1	1.1%	-0.5%	-1.9%	-2.4%	1.4%	26.3%
CN1C(=O)CSc2ccc(NC(=O)Nc3ccccn3)cc21	?	3.9%	?	2.82µM*	3.01µM*	?
COc1ccc(-c2csc(NC(=O)c3cc(C)oc3C)n2)cc1OC	.	-25.6%	-3.2%	8.4%	19µM*	18.3µM*
COc1cc2[nH]c3c(N4CCN(c5ccccn5)CC4)ncnc3c2cc1OC	-39.4%	-5.3%	-12.9%	5.0%	13.5µM*	?
CC(C)CN1C(=O)/C(=C(/C#N)C(=O)NC2CCCCC2)c2ccccc21	-42.1%	-2.9%	-2.1%	0.2%	2.8%	-19.5%
Cc1nc2ccc(S(=O)(=O)Nc3cc(-c4nc5cccnc5s4)ccc3C)cc2s1	15.8µM*	?	-4.9%	2.0%	19µM*	?
COC(=O)c1ccc(-c2ccc(/C=N/NC(=O)Cc3nnc(N)s3)o2)cc1	.	8.2%	4.47µM*	?	?	0.0%
CC1Cc2nc(SCC(=O)N3CCCc4ccccc43)n(C)c(=O)c2S1 (centres undefined)	-32.4%	-5.0%	-2.6%	-6.1%	-0.3%	23.1µM*
COc1cc2c(cc1OC)CN(c1nc(-c3cccnc3)nc3ccccc13)CC2	17.4%	-16.6%	0.2%	4.4%	-15.6%	9.2µM*
Cc1ccccc1-n1c(SCC(=O)c2c(N)n(C)c(=O)n(C)c2=O)nnc1-c1cccnc1	-14.0%	-8.3%	-2.2%	-4.6%	3.3%	?
CN1CCC(NC(=O)NC2CCCCC2)CC1	.	-2.1%	-1.5%	-2.2%	-1.1%	8.7%
COc1ccc([N+](=O)[O-])cc1C1NN=C(c2ccccc2O)S1 (centres undefined)	-16.5%	3.8%	-2.6%	16.3%	?	?
CCOC(=O)c1cnc2c([N+](=O)[O-])cnn2c1C	10.2%	-2.2%	7.8%	-1.2%	-3.7%	15.1%
COc1ccc2[nH]c3c(c2c1)CCN1C(=O)C(CC(=O)NCCCn2ccnc2)C[C@H](C(=O)N(C(C)C)C(C)C)[C@@]31C (some centres undefined)	.	5.7%	.	.	.	9.9%
Cc1cccc(C(=O)Nc2ccc(N3CCC(N4CCCCC4)CC3)c(C(=O)O)c2)c1	.	.	.	.	-3.8%	.
Cc1ccc(C(=O)N2CCCC(CCC(=O)N3CCN(c4ccccn4)CC3)C2)cc1C (centres undefined)	.	-7.6%	0.0%	-5.0%	-7.9%	11.6µM*
NC(=O)c1c(NC(=O)COC(=O)c2ccc(O)c(Cl)c2)sc2c1CCCC2	.	-0.4%	.	.	.	?
CCCc1cc(CN(C)C(=O)CC2C(=O)NCCN2Cc2ccccc2C)[nH]n1 (centres undefined)	.	8.2%	4.0%	16.8%	2.3%	-1.2%
O=C(C1COc2ccccc2O1)N1CCc2ccccc21 (centres undefined)	10.9%	?	3.55µM*	3.55µM*	21.3µM*	?
O=C(CS(=O)(=O)c1ccccc1)Nc1nc(-c2ccc(F)cc2)cs1	-26.7%	-2.1%	-6.3%	-1.9%	?	?
Cc1ccc(/C(N)=N/OC(=O)c2ccc3c(c2)OCO3)cc1	12.6µM*	?	3.16µM*	2.82µM*	2.13µM*	?
CCCn1c(/C=C/c2ccco2)nc2ccccc21	14.1µM*	1.1%	19.6%	18.8%	12µM*	?
N/C(=N\O)c1ccc(NC(=O)c2cccs2)cc1	27.2%	?	?	3.55µM*	16.9µM*	?
Cc1cc(Br)cc(C)c1OCC(=O)NNC(=O)c1cccs1	.	0.0%	-2.6%	-2.4%	4.7%	-5.1%
Cc1cccc(CNC(=O)c2ccc(NC(=O)N3CC(C)Sc4ccccc43)cc2)c1 (centres undefined)	-7.3%	.	.	.	4.0%	.
